From PubChem BioAssay (EPA / NIEHS)
Where “and” joins values, the source holds several entries; their conditions need not be identical. Equal values may be shown once. Inconclusive results are not listed. Calls of active or inactive are those of the source. Rule for the calls, unless noted: active = hit-call score of the fitted dose curve at least 0.9, where 1 is the maximum; inconclusive = response in the unintended direction; inactive = score below 0.9.

What was measured:
[1] = test system: Sodium/Iodide Symporter (NIS), SLC5A5 (gene 6528); experiment: CPHEA_Stoker_NIS_Inhibition_RAIU: CPHEA's Radioactive Iodide Uptake (RAIU) Assay for Sodium/Iodide Symporter (NIS) Inhibition, Stoker and Laws Labs (AID 2283841)
How it was run: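 Test chemicals, six concentrations from 0.001 to 100uM in 0.5% DMSO, were co-incubated with carrier-free 125I (final 329pM) on hNIS-HEK293T-EPA monolayers in pH 7.4 HEPES-buffered HBSS. Plates stood 2 hours at room temperature, then were washed cold and counted.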

[2] = CPHEA_Stoker_NIS_Cytotoxicity: Cytotoxicity Assessment for CPHEA's Radioactive Iodide Uptake (RAIU) Assay for Sodium/Iodide Symporter (NIS) Inhibition, Stoker and Laws Labs (AID 2283897);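 for AC50: active means loss of ATP signal versus DMSO meaning cytotoxicity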
How it was run: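 Viability in hNIS-HEK293T-EPA cells is scored as a drop in luciferase-detected ATP following 2-hour room-temperature exposure (0.001–100uM; triplicate wells, three cell passages), with DMSO as negative control.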

[3] = CEETOX_H295R_11DCORT_noMTC: CeeTox H295R High-throughput Steroidogenesis Assay for 11-Deoxycortisol (11DCORT), maximum tolerated concentration (MTC) filtered results only (AID 2283911; active = hit-call score of the fitted dose curve at least 0.9, where 1 is the maximum; inactive = score below 0.9); details: actives raise or lower the signal
How it was run: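 H295R cells were prestimulated 48 h with 10 uM forskolin, then exposed 48 h to chemical (0.1% DMSO final). 11-Deoxycortisol in the medium was measured by MTBE extraction and HPLC-MS/MS, with bidirectional fitting versus DMSO and no MTC filtering of concentrations.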

[4] = CEETOX_H295R_OHPREG_noMTC: CeeTox H295R High-throughput Steroidogenesis Assay for OH-Pregnenolone (OHPREG), maximum tolerated concentration (MTC) filtered results only (AID 2283912; active = hit-call score of the fitted dose curve at least 0.9, where 1 is the maximum; inactive = score below 0.9); details: actives raise or lower the signal
How it was run: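 Medium 17alpha-hydroxypregnenolone quantified by reverse-phase HPLC-MS/MS after 48 h chemical exposure of forskolin-prestimulated (10 uM, 48 h) H295R, 0.1% DMSO final. Fitting bidirectional relative to DMSO; no maximum-tolerated-concentration filtering applied.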

[5] = test system: zebrafish Androgen Receptor (AR), gene 100005148; experiment: ATG_zfAR_XSP2: Attagene TRANS-FACTORIAL Multi-Species (XSP2) HepG2 Assay for zebrafish Androgen Receptor (AR) (AID 2283825);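 note: hits raise reporter mRNA above DMSO so AC50 reflects agonist-type gain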
How it was run: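 After 24 h compound exposure in medium with 3 nM 6-alpha-fluorotestosterone plus 1.5 nM norgestrel, HepG2 cells carrying zebrafish AR–GAL4 reporter constructs were assessed for reporter mRNA gain by RT-PCR and capillary electrophoresis.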

[6] = target: Estrogen receptor (Homo sapiens) (UniProt P03372); experiment: ATG_hERa_XSP2: Attagene TRANS-FACTORIAL Multi-Species (XSP2) HepG2 Assay for human Estrogen Receptor (ERa) (AID 2283827)
Sequence of Estrogen receptor (Homo sapiens) (P03372 whole entry, looked up, the tested form may be a part): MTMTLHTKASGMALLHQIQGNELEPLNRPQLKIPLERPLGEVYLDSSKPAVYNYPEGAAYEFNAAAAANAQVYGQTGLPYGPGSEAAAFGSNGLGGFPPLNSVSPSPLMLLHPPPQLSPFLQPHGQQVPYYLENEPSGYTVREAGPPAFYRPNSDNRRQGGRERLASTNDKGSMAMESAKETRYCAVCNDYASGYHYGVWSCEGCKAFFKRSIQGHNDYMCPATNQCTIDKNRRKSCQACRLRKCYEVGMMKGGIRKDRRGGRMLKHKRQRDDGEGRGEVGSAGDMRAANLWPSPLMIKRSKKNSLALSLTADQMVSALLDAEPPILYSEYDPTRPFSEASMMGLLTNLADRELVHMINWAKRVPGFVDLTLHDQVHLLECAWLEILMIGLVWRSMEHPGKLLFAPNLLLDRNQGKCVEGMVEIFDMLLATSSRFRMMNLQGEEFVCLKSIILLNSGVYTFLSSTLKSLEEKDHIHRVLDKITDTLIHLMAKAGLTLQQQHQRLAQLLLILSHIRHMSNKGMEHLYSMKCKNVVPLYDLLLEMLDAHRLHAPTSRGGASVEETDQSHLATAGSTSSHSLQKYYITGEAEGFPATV
How it was run: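 Trans-activation of exogenous human ERa-Gal4 chimera read in HepG2 as reporter transcript after 24 h exposure; medium included 3 nM 6-alpha-fluorotestosterone and 1.5 nM norgestrel. Quantified by RT-PCR with capillary electrophoresis, positive-direction fitting against DMSO.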

[7] = test system: frog Estrogen Receptor (ER2), gene 100174814; experiment: ATG_frER2_XSP2: Attagene TRANS-FACTORIAL Multi-Species (XSP2) HepG2 Assay for frog Estrogen Receptor (ER2) (AID 2283828)
How it was run: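 Read-out: reporter transcript levels by RT-PCR with 6-FAM primer extension, HpaI digestion and capillary electrophoresis, scored as induction over DMSO control. Transfected HepG2 carrying Xenopus ER2–GAL4 chimera; compounds incubated 24 h.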

[8] = target: Peroxisome proliferator-activated receptor gamma (Homo sapiens) (UniProt P37231); experiment: ATG_hPPARg_XSP2: Attagene TRANS-FACTORIAL Multi-Species (XSP2) HepG2 Assay for human Peroxisome Proliferator-activated Receptor gamma (PPARg) (AID 2283829);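 note: actives raise reporter mRNA above DMSO so AC50 reflects PPARg activation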
Sequence of Peroxisome proliferator-activated receptor gamma (Homo sapiens) (P37231 whole entry, looked up, the tested form may be a part): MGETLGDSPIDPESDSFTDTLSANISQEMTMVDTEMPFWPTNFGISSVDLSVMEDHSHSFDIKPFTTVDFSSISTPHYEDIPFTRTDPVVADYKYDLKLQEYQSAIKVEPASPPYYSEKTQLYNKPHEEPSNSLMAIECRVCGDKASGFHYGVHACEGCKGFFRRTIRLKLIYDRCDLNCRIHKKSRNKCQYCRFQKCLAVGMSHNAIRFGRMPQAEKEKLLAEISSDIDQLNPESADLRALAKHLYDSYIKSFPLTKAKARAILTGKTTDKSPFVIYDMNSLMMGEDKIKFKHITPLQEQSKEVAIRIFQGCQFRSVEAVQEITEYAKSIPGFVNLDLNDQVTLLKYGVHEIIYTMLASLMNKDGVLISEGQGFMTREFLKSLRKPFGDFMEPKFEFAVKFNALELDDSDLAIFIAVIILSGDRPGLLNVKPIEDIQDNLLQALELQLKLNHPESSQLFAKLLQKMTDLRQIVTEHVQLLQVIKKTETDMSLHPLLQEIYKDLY
How it was run: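 HepG2 cells transiently transfected with GAL4-UAS reporter units driven by chimeric NR-Gal4 proteins; androgen receptor stimulated with 3 nM 6-alpha-fluorotestosterone and 1.5 nM norgestrel. After 24 h, reporter mRNA quantified by RT-PCR and capillary electrophoresis versus DMSO.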

[9] = target: mouse Peroxisome Proliferator-activated Receptor gamma (PPARg), Pparg (gene 19016) (UniProt P37238); experiment: ATG_mPPARg_XSP2: Attagene TRANS-FACTORIAL Multi-Species (XSP2) HepG2 Assay for mouse Peroxisome Proliferator-activated Receptor gamma (PPARg) (AID 2283830);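 note: hits are gains in reporter mRNA above DMSO so AC50 marks activation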
Sequence of mouse Peroxisome Proliferator-activated Receptor gamma (PPARg), Pparg (gene 19016) (P37238 whole entry, looked up, the tested form may be a part): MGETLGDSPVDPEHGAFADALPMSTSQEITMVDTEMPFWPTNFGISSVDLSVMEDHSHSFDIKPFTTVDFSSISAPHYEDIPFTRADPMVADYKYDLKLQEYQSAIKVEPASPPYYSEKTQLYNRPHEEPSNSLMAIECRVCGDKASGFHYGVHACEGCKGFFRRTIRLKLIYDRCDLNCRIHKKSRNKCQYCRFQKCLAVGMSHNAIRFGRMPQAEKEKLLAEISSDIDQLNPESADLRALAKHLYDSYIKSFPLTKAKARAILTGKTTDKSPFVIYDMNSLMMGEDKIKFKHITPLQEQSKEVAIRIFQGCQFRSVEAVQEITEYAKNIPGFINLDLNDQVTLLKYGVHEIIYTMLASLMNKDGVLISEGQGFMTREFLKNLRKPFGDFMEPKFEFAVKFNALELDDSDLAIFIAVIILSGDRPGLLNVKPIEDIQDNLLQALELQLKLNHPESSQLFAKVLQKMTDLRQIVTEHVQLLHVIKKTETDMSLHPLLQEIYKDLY
How it was run: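 Multiplexed TRANS reporter readout: after 24 h chemical exposure of transfected HepG2 cells (with 3 nM 6-alpha-fluorotestosterone, 1.5 nM norgestrel present), RNA reverse-transcribed, amplified, 6-FAM-labelled and resolved by capillary electrophoresis; mouse PPARg-Gal4 induction scored against DMSO.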

[10] = target: Nuclear receptor subfamily 1 group I member 2 (Mus musculus) (UniProt O54915); experiment: ATG_mPXR_XSP2: Attagene TRANS-FACTORIAL Multi-Species (XSP1) HepG2 Assay for mouse Pregnane X Receptor (PXR) (AID 2283831)
Sequence of Nuclear receptor subfamily 1 group I member 2 (Mus musculus) (O54915 whole entry, looked up, the tested form may be a part): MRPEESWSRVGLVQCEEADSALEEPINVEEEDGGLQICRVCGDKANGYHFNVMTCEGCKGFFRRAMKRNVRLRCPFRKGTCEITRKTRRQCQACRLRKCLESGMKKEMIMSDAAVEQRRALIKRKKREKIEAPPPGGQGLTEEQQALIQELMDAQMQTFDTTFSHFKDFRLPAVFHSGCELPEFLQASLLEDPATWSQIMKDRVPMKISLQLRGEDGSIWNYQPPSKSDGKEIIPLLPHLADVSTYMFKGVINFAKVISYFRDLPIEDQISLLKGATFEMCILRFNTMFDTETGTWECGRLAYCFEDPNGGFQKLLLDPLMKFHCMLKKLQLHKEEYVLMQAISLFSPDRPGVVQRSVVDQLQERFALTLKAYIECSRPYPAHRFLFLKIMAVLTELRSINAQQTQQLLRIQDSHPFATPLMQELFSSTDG
How it was run: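 HepG2 cells transiently transfected with GAL4-UAS reporter units expressing chimeric NR-Gal4 proteins; 24 h compound exposure. Reporter mRNA quantified by RT-PCR and capillary electrophoresis fluorescence; gain of signal fitted against DMSO.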

[11] = target: zebrafish Thyroid Hormone Receptor alpha (TRa), thraa (gene 30670) (UniProt Q98867); experiment: ATG_zfTRa_XSP2: Attagene TRANS-FACTORIAL Multi-Species (XSP1) HepG2 Assay for zebrafish Thyroid Hormone Receptor alpha (TRa) (AID 2283832);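 note: actives raise zebrafish TRa-Gal4 reporter transcript above DMSO baseline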
Sequence of zebrafish Thyroid Hormone Receptor alpha (TRa), thraa (gene 30670) (Q98867 whole entry, looked up, the tested form may be a part): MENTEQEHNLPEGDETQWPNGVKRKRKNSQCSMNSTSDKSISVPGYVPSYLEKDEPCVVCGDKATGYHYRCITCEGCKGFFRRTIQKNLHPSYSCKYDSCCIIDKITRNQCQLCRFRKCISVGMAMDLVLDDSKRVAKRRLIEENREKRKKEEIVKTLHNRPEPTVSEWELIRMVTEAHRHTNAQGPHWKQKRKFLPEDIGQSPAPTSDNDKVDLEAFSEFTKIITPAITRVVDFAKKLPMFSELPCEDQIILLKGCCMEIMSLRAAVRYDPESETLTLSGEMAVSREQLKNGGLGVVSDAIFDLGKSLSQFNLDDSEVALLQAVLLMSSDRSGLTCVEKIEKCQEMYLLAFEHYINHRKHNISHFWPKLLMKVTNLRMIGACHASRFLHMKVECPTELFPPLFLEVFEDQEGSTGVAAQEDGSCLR
How it was run: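 Multiplexed TRANS reporter format in HepG2; the medium also contained 3 nM 6-alpha-fluorotestosterone and 1.5 nM norgestrel. Reporter mRNA after 24 h read by RT-PCR and capillary electrophoresis, scored as induction over DMSO.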

[12] = test system: zebrafish Peroxisome Proliferator-activated Receptor gamma (PPARg), gene 557037; experiment: ATG_zfPPARg_XSP2: Attagene TRANS-FACTORIAL Multi-Species (XSP2) HepG2 Assay for zebrafish Peroxisome Proliferator-activated Receptor gamma (PPARg) (AID 2283833);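 note: reporter mRNA from a zebrafish PPARg GAL4 chimera measured by RT-PCR and capillary electrophoresis; actives increase reporter signal over DMSO so AC50 reflects activation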
How it was run: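 HepG2 cells transiently transfected with multiplexed GAL4-UAS reporter units expressing chimeric NR-Gal4 receptors, dosed 24 h. Reporter mRNA quantified by RT-PCR, fluorescent labelling, HpaI digestion and capillary electrophoresis; gain of signal fitted against DMSO.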

[13] = test system: turtle Thyroid Hormone Receptor, alpha (TRa), gene 101949057; experiment: ATG_trTRa_XSP2: Attagene TRANS-FACTORIAL Multi-Species (XSP1) HepG2 Assay for turtle Thyroid Hormone Receptor, alpha (TRa) (AID 2283834);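 note: hits raise reporter mRNA over the DMSO baseline so AC50 marks activators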
How it was run: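 HepG2 cells transiently transfected with GAL4-UAS reporter units for chimeric turtle TRa-Gal4; mRNA measured 24 h after dosing by RT-PCR and capillary electrophoresis fluorescence, gain of signal fitted against DMSO.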

[14] = ATG_M_61_XSP2: Attagene TRANS-FACTORIAL Multi-Species (XSP2) HepG2 Assay for M61 Transcription Factor (Internal Marker) (AID 2283835; active = hit-call score of the fitted dose curve at least 0.9, where 1 is the maximum; inactive = score below 0.9;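 note: active means a rise in signal above the DMSO baseline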)
How it was run: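 Internal background marker, read as RT-PCR/capillary-electrophoresis reporter mRNA 24 h post-dose in transiently transfected HepG2 cells. Androgen receptor stimulated with 3 nM 6-alpha-fluorotestosterone plus 1.5 nM norgestrel; gain of signal versus DMSO analysed.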

[15] = target: zebrafish Thyroid Hormone Receptor beta (TRb), thrb (gene 30607) (UniProt Q9PVE4); experiment: ATG_zfTRb_XSP2: Attagene TRANS-FACTORIAL Multi-Species (XSP1) HepG2 Assay for zebrafish Thyroid Hormone Receptor beta (TRb) (AID 2283836)
Sequence of zebrafish Thyroid Hormone Receptor beta (TRb), thrb (gene 30607) (Q9PVE4 whole entry, looked up): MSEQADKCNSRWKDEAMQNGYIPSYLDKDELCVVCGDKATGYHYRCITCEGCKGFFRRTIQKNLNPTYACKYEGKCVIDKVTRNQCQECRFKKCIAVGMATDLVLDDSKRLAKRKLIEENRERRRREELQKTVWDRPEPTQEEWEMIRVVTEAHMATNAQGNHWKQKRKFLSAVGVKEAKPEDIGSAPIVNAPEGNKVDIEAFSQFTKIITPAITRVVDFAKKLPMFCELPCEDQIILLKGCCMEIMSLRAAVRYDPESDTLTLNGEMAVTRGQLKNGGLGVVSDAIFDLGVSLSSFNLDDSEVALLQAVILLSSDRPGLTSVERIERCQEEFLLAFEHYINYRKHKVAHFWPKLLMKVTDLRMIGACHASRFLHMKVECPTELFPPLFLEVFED
How it was run: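 Multiplexed trans-activation in HepG2 cells, 24 h treatment, with reporter mRNA read by RT-PCR and capillary electrophoresis. Gain-of-signal against DMSO.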

[16] = target: human Thyroid hormone Receptor beta (TRb), THRB (gene 7068) (UniProt P10828); experiment: ATG_hTRb_XSP2: Attagene TRANS-FACTORIAL Multi-Species (XSP2) HepG2 Assay for human Thyroid hormone Receptor beta (TRb) (AID 2283840);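 note: actives raise reporter mRNA so potency reflects agonist-like gain of signal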
Sequence of human Thyroid hormone Receptor beta (TRb), THRB (gene 7068) (P10828 whole entry, looked up, the tested form may be a part): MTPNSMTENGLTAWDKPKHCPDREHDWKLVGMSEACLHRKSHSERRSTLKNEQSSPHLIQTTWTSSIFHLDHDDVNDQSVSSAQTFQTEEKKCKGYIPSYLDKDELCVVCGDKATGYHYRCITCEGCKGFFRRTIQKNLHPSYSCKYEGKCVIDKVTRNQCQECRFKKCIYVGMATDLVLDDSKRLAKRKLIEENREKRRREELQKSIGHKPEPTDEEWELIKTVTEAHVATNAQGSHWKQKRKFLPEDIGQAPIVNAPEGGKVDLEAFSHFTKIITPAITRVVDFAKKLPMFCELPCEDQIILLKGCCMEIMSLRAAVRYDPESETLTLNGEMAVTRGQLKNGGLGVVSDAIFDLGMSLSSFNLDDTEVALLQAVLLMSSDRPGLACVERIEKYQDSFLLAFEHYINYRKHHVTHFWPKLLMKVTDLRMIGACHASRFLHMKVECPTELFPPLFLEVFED
How it was run: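 HepG2 transiently transfected with a multi-species panel including a human TRb–Gal4 chimera driving Gal4-UAS reporters; medium contained 3 nM 6-alpha-fluorotestosterone and 1.5 nM norgestrel. 24 h dosing; RT-PCR/capillary electrophoresis readout; positive-direction fit vs DMSO.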

[17] = ATG_XTT_Cytotoxicity_XSP2: Cytotoxicity Assessment in the Attagene TRANS-FACTORIAL Multi-Species (XSP2) HepG2 Assay (AID 2283837)
How it was run: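 XTT-based cell number read-out in human HepG2 liver cells carrying transfected reporter units, measured 24 h after chemical dosing. Activity is signal loss versus DMSO baseline.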

[18] = target: human Thyroid hormone Receptor alpha (TRa), THRA (gene 7067) (UniProt P10827); experiment: ATG_hTRa_XSP2: Attagene TRANS-FACTORIAL Multi-Species (XSP2) HepG2 Assay for human Thyroid hormone Receptor alpha (TRa) (AID 2283838)
Sequence of human Thyroid hormone Receptor alpha (TRa), THRA (gene 7067) (P10827 whole entry, looked up, the tested form may be a part): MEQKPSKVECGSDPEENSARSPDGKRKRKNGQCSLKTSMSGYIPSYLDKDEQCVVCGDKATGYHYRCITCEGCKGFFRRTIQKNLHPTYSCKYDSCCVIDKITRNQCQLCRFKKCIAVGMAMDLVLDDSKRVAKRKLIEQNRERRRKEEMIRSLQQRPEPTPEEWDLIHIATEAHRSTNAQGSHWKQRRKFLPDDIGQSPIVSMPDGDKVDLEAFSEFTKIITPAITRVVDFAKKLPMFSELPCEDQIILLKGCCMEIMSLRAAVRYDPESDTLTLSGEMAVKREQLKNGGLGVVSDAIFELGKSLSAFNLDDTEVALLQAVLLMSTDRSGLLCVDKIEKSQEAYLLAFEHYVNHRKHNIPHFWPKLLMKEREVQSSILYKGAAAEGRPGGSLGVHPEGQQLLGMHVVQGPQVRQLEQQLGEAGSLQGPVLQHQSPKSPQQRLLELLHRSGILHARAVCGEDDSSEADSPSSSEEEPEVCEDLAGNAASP
How it was run: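 Gain-of-signal in reporter mRNA, relative to DMSO, after 24 h dosing of transfected HepG2; quantitation by RT-PCR fragment analysis on capillary electrophoresis.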

[19] = target: frog Thyroid hormone Receptor alpha (TRa), thra-a (gene 397942) (UniProt P15204); experiment: ATG_frTRa_XSP2: Attagene TRANS-FACTORIAL Multi-Species (XSP2) HepG2 Assay for frog Thyroid hormone Receptor alpha (TRa) (AID 2283839)
Sequence of frog Thyroid hormone Receptor alpha (TRa), thra-a (gene 397942) (P15204 whole entry, looked up, the tested form may be a part): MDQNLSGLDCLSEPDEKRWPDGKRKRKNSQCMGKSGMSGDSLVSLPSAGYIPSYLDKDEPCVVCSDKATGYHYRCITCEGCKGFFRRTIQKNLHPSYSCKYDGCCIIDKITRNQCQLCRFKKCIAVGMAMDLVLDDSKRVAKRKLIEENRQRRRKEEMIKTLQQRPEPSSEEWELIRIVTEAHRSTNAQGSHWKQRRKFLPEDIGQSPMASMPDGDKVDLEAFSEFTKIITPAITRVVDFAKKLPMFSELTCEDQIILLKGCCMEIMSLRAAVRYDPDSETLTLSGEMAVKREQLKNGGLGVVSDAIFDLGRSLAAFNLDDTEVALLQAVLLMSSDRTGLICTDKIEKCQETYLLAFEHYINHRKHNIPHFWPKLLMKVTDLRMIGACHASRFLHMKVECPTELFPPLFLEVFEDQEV
How it was run: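 HepG2 transiently transfected with multiplexed GAL4-UAS reporters driven by frog TRa-Gal4 chimeras; 24 h chemical exposure. Reporter mRNA quantified by RT-PCR, FAM labelling, HpaI digestion and capillary electrophoresis; gain of signal versus DMSO.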

Measured: AC50

Cc1ccc([N+](=O)[O-])cc1N
inactive: [1] | [2]

c1ccc(Nc2cccc3ccccc23)cc1
inactive: [2]
active: [1] 21.5 µM

CCCCCCCOC(=O)c1ccc(O)cc1
inactive: [1] | [2]

N#Cc1ccc(C(c2ccc(C#N)cc2)n2cncn2)cc1
inactive: [3] | [4]

CCCCCCCCCCCCc1ccc(O)cc1
active: [6] 546 nM and 167 nM | [7] 610 nM and 239 nM | [10] 0.259 µM
inactive: [5] | [8] | [9] | [11] | [12] | [13] | [14] | [15] | [16]

O=C(O)/C=C/c1ccccc1
inactive: [6] | [8] | [9] | [10] | [12] | [15] | [17] | [18] | [16]

COc1ccc(C(=O)/C(Br)=C\C(=O)O)cc1
active: [3] 65.2 µM | [4] 14.2 µM

N#Cc1ccc(C2CCCc3cncn32)cc1 (centres undefined)
not listed: [1] | [2] | [5] | [16] | [18]
inactive: all other assays above

Oc1ccc(-c2ccccc2)c(Cl)c1
active: [6] 5.18 µM and 4.36 µM | [7] 5.62 µM and 3.17 µM | [8] 33.4 µM and 28.7 µM | [9] 33.4 µM | [17] 85.4 µM
not listed: [3] | [4] | [5] | [14]
inactive: all other assays above

CN(C)c1ccc2nc3ccc(=[N+](C)C)cc-3sc2c1
active: [2] 50 µM
inactive: [1]

O=C(OCCc1ccccc1)c1ccccc1
inactive: [1] | [2]

CO[Si](C)(C)OC
inactive: [1] | [2]

CCCCC/C=C\C/C=C\CCCCCCCC(=O)O
active: [2] 80.1 µM
inactive: [1]

CC(C)c1ccc(O)c(C(C)C)c1
inactive: [1] | [2] | [3] | [4]

CC(C)(C)NC(=O)[C@H]1CC[C@H]2[C@@H]3CC[C@H]4NC(=O)C=C[C@]4(C)[C@H]3CC[C@]12C
active: [6] 33.5 µM | [7] 100 µM | [10] 2.09 µM | [13] 25.9 µM
inactive: [9] | [14]

O=C(OCc1ccccc1)c1ccc(O)cc1
inactive: [1] | [2]

CCCC=C(C=O)CC
inactive: [3] | [4]

O=C(O)c1cc(O)c2ccccc2c1O
inactive: [1] | [2]

C=CCOC(=O)c1ccc(C(=O)OCC=C)c(C(=O)OCC=C)c1
active: [1] 10.2 µM
inactive: [2]

C[N+](C)(C)CCCNS(=O)(=O)C(F)(F)C(F)(F)C(F)(F)C(F)(F)C(F)(F)C(F)(F)C(F)(F)C(F)(F)F
active: [1] 7.09 µM

O=C(Oc1ccccc1)c1ccccc1O
inactive: [1] | [2]
